Reference: PubChem BioAssay (NCATS)
Records with an inconclusive call do not appear. Unmarked numbers belong to inactive results. The source made the active and inactive calls. Calls follow the shape of the dose curve; as a rule, active = well fitted inhibition curve with a large enough effect; inconclusive = small, poorly fitted or top-dose-only effect; inactive = flat fitted curve, though single readings scatter. Peptide text beside a SMILES is read from it.

The compounds below were run on CP211 (assay: qHTS profiling for inhibitors of Plasmodium falciparum proliferation (AID 504749; also: nearly all actives have a fitted effect of over 60% in size;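 as to activity, negative = inhibition: 0% = DMSO vehicle and full inhibition = artemisinin control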)). Conditions: P. falciparum in erythrocytes, SYBR Green DNA, 72 h; series mostly up to 12.8 µM; activity, negative = inhibition: at the top concentration.
Procedure, shortened: (§1)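 P. falciparum-infected erythrocytes (0.3% parasitemia, 2.5% hematocrit) incubated with compound 72 h at 37 C, 5% CO2. Parasite DNA detected by SYBR Green after lysis, overnight at room temperature; normalised to 0.29 uM artemisinin and DMSO.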
Potency is read from the fitted curve at half-maximal effect.

Row | SMILES | activity, negative = inhibition | Potency
1 | CCC(C)C(=O)OC1CCC=C2C=CC(C)C(CCC3CC(O)CC(=O)O3)[C@@H]21 (stereo partly drawn) | -6.65% [at 28.7 µM] | –
2 | C[C@]1(c2ccccc2)OC(C(=O)O)=CC1=O | 1.65% [at 28.7 µM] | –
3 | OCC1OC([S-])[C@H](O)C(O)C1O.[Au+] (stereo partly drawn) | -6.77% [at 28.7 µM] | –
4 | COC(=O)N/N=C/C1=C[N+](=O)c2ccccc2[N+]1=O | 7.54% [at 28.7 µM] | –
5 | CN1CC(=O)N=C1N | 4.58% [at 28.7 µM] | –
6 | CNC1CC(N)[C@H](O)[C@@H](O[C@@H]2OC(CO)C3OC4(OC(C(N)CO)C(O)C(O)C4O)O[C@@H]3[C@H]2O)C1O (stereo partly drawn) | -2.54% [at 28.7 µM] | –
7 | COC1C=CO[C@@]2(C)Oc3c(C)c(O)c4c(O)c(c(C=NN5CCN(C)CC5)c(O)c4c3C2=O)NC(=O)/C(C)=C\C=CC(C)C(O)[C@@H](C)C(O)C(C)[C@H](OC(C)=O)C1C (stereo partly drawn) | – | 4.26 µM (active)
8 | CC(=O)N[C@@H]1C(O)OC(CO)C(O)C1O (stereo partly drawn) | -6.56% [at 28.7 µM] | –
9 | CCC(CCC(C)C1CCC2C3CC=C4CC(O)CC[C@@]4(C)C3CC[C@@]12C)C(C)C (stereo partly drawn) | 3.4% [at 28.7 µM] | –
10 | O=C1OC(CO)C(O)C(O)C1O (stereo not drawn) | -0.203% [at 28.7 µM] | –
11 | COc1ccc(CC(N)C(=O)NC2C(CO)OC(n3cnc4c(N(C)C)ncnc43)C2O)cc1 (stereo not drawn) | – | 0.478 µM (active)
12 | CCCC(=O)O[C@]1(C(=O)CO)CCC2[C@@H]3CCC4=CC(=O)CC[C@]4(C)C3C(O)C[C@]21C (stereo partly drawn) | 6.22% [at 28.7 µM] | –
13 | COC(=O)C(Cc1ccccc1)NC(=O)C(N)CC(=O)O (stereo not drawn) (H-Asp-Phe-OMe; configuration not given here) | -0.605% [at 28.7 µM] | –
14 | CC[C@@]12CCCN3CCc4c(n(c5ccccc45)[C@](O)(C(=O)OC)C1)C32 (stereo partly drawn) | -1.48% [at 28.7 µM] | –
15 | CC1(C)SC2C(N3C(=O)C(c4ccccc4)NC3(C)C)C(=O)N2C1C(=O)O (stereo not drawn) | 7.06% [at 28.7 µM] | –
16 | CC1CCC(C(C)C)C(=O)C1 (stereo not drawn) | -2% [at 28.7 µM] | –

Row | SMILES | activity, negative = inhibition | Potency
17 | CC(=O)N[C@H](CC(C)C)C(=O)O | 0.518% [at 28.7 µM] | –
18 | CC(C)C1CCC(C(=O)NC(Cc2ccccc2)C(=O)O)CC1 (stereo not drawn) | -0.32% [at 28.7 µM] | –
19 | COc1ccc2cc(C(C)CO)ccc2c1 (stereo not drawn) | 4.02% [at 28.7 µM] | –
20 | COc1ccc2cc1Oc1ccc(cc1)CC1c3c(cc4c(c3Oc3cc5c(cc3OC)CCN(C)C5C2)OCO4)CCN1C (stereo not drawn) | – | 12 µM (active)
21 | CNC1C(OC2C(O[C@@H]3C(O)C(O)[C@@H](N=C(N)N)C(O)C3N=C(N)N)OC(C)[C@@]2(O)CO)OC(CO)C(O)C1O (stereo partly drawn) | 0.47% [at 28.7 µM] | –
22 | CC1C2CCC3C4CC=C5CC(N(C)C)CC[C@@]5(C)C4CC[C@@]32CN1C (stereo partly drawn) | 11.1% [at 28.7 µM] | –
23 | C[C@]12C=CC(=O)C=C1CCC1C2C(O)C[C@]2(C)C1CC[C@]2(O)C(=O)CO (stereo partly drawn) | 2.97% [at 28.7 µM] | –
24 | COc1ccc2c(c1)N(C[C@@H](C)CN(C)C)c1ccccc1S2 | -4.87% | –
25 | CCOC(=O)C1=CC(OC(CC)CC)C(NC(C)=O)C(N)C1 (stereo not drawn) | -7.93% [at 28.7 µM] | –
26 | CN(C)CCc1c[nH]c2ccc(CC3COC(=O)N3)cc12 (stereo not drawn) | 0.866% [at 28.7 µM] | –
27 | NCC1CCC(N)C(O[C@@H]2C(O)[C@H](O[C@H]3OC(CO)C(O)C(N)C3O)[C@@H](N)C[C@H]2N)O1 (stereo partly drawn) | 0.276% [at 28.7 µM] | –
28 | OCC1O[C@H](OC2C(CO)O[C@@](O)(CO)C2O)C(O)C(O)C1O (stereo partly drawn) | -0.894% [at 28.7 µM] | –
29 | CC1(C)OC2CO[C@]3(COS(N)(=O)=O)OC(C)(C)OC3C2O1 (stereo partly drawn) | 0.215% [at 28.7 µM] | –
30 | CC(=O)OC1CCC2C3CCc4cc(O)ccc4C3CCC12C (stereo not drawn) | 8.27% [at 28.7 µM] | –
31 | CN(C)CCCOC1C(C(O)CO)OC2OC(C)(C)O[C@@H]21 (stereo partly drawn) | 3.14% [at 28.7 µM] | –
32 | COc1cc(C2c3cc4c(cc3C(O[C@@H]3OC5COC(c6cccs6)OC5C(O)C3O)C3COC(=O)C23)OCO4)cc(OC)c1O (stereo partly drawn) | – | 3.38 µM (active)

Each compound was assayed on CP215 in the same assay as above. Conditions: P. falciparum in erythrocytes, SYBR Green DNA, 72 h; series mostly up to 12.8 µM; activity, negative = inhibition: at the top concentration.
Procedure, shortened: as §1

Row | SMILES | activity, negative = inhibition | Potency
33 | CCC(C)C(=O)OC1CCC=C2C=CC(C)C(CCC3CC(O)CC(=O)O3)[C@@H]21 (stereo partly drawn) | -10% [at 28.7 µM] | –
34 | C[C@]1(c2ccccc2)OC(C(=O)O)=CC1=O | -0.975% [at 28.7 µM] | –
35 | OCC1OC([S-])[C@H](O)C(O)C1O.[Au+] (stereo partly drawn) | -3.52% [at 28.7 µM] | –
36 | COC(=O)N/N=C/C1=C[N+](=O)c2ccccc2[N+]1=O | 0.536% [at 28.7 µM] | –
37 | CN1CC(=O)N=C1N | -1.36% [at 28.7 µM] | –
38 | CNC1CC(N)[C@H](O)[C@@H](O[C@@H]2OC(CO)C3OC4(OC(C(N)CO)C(O)C(O)C4O)O[C@@H]3[C@H]2O)C1O (stereo partly drawn) | 12% [at 28.7 µM] | –
39 | COC1C=CO[C@@]2(C)Oc3c(C)c(O)c4c(O)c(c(C=NN5CCN(C)CC5)c(O)c4c3C2=O)NC(=O)/C(C)=C\C=CC(C)C(O)[C@@H](C)C(O)C(C)[C@H](OC(C)=O)C1C (stereo partly drawn) | – | 4.26 µM (active)
40 | CC(=O)N[C@@H]1C(O)OC(CO)C(O)C1O (stereo partly drawn) | 5.24% [at 28.7 µM] | –
41 | CCC(CCC(C)C1CCC2C3CC=C4CC(O)CC[C@@]4(C)C3CC[C@@]12C)C(C)C (stereo partly drawn) | -0.745% [at 28.7 µM] | –
42 | O=C1OC(CO)C(O)C(O)C1O (stereo not drawn) | 12.2% [at 28.7 µM] | –
43 | COc1ccc(CC(N)C(=O)NC2C(CO)OC(n3cnc4c(N(C)C)ncnc43)C2O)cc1 (stereo not drawn) | – | 1.07 µM (active)
44 | CCCC(=O)O[C@]1(C(=O)CO)CCC2[C@@H]3CCC4=CC(=O)CC[C@]4(C)C3C(O)C[C@]21C (stereo partly drawn) | 9.05% [at 28.7 µM] | –
45 | COC(=O)C(Cc1ccccc1)NC(=O)C(N)CC(=O)O (stereo not drawn) (H-Asp-Phe-OMe; configuration not given here) | 7.28% [at 28.7 µM] | –
46 | CC[C@@]12CCCN3CCc4c(n(c5ccccc45)[C@](O)(C(=O)OC)C1)C32 (stereo partly drawn) | 0.787% [at 28.7 µM] | –
47 | CC1(C)SC2C(N3C(=O)C(c4ccccc4)NC3(C)C)C(=O)N2C1C(=O)O (stereo not drawn) | 9.45% [at 28.7 µM] | –
48 | CC1CCC(C(C)C)C(=O)C1 (stereo not drawn) | 3.14% [at 28.7 µM] | –

Row | SMILES | activity, negative = inhibition | Potency
49 | CC(=O)N[C@H](CC(C)C)C(=O)O | -0.628% [at 28.7 µM] | –
50 | CC(C)C1CCC(C(=O)NC(Cc2ccccc2)C(=O)O)CC1 (stereo not drawn) | 0.511% [at 28.7 µM] | –
51 | COc1ccc2cc(C(C)CO)ccc2c1 (stereo not drawn) | -11.5% [at 28.7 µM] | –
52 | CNC1C(OC2C(O[C@@H]3C(O)C(O)[C@@H](N=C(N)N)C(O)C3N=C(N)N)OC(C)[C@@]2(O)CO)OC(CO)C(O)C1O (stereo partly drawn) | 6.62% [at 28.7 µM] | –
53 | CC1C2CCC3C4CC=C5CC(N(C)C)CC[C@@]5(C)C4CC[C@@]32CN1C (stereo partly drawn) | 4.67% [at 28.7 µM] | –
54 | C[C@]12C=CC(=O)C=C1CCC1C2C(O)C[C@]2(C)C1CC[C@]2(O)C(=O)CO (stereo partly drawn) | 0.372% [at 28.7 µM] | –
55 | COc1ccc2c(c1)N(C[C@@H](C)CN(C)C)c1ccccc1S2 | -2.88% | –
56 | CCOC(=O)C1=CC(OC(CC)CC)C(NC(C)=O)C(N)C1 (stereo not drawn) | -4.17% [at 28.7 µM] | –
57 | CN(C)CCc1c[nH]c2ccc(CC3COC(=O)N3)cc12 (stereo not drawn) | 1.91% [at 28.7 µM] | –
58 | NCC1CCC(N)C(O[C@@H]2C(O)[C@H](O[C@H]3OC(CO)C(O)C(N)C3O)[C@@H](N)C[C@H]2N)O1 (stereo partly drawn) | 1.82% [at 28.7 µM] | –
59 | OCC1O[C@H](OC2C(CO)O[C@@](O)(CO)C2O)C(O)C(O)C1O (stereo partly drawn) | -1.14% [at 28.7 µM] | –
60 | CC1(C)OC2CO[C@]3(COS(N)(=O)=O)OC(C)(C)OC3C2O1 (stereo partly drawn) | 5.94% [at 28.7 µM] | –
61 | CC(=O)OC1CCC2C3CCc4cc(O)ccc4C3CCC12C (stereo not drawn) | 3.54% [at 28.7 µM] | –
62 | CN(C)CCCOC1C(C(O)CO)OC2OC(C)(C)O[C@@H]21 (stereo partly drawn) | -5.8% [at 28.7 µM] | –
63 | COc1cc(C2c3cc4c(cc3C(O[C@@H]3OC5COC(c6cccs6)OC5C(O)C3O)C3COC(=O)C23)OCO4)cc(OC)c1O (stereo partly drawn) | – | 4.26 µM (active)
